Hits are enriched below; roughly 5.7% of the tested compounds scored in any of these assays.
JMJD2A Tudor – JMJD2A Tudor domain (human) inhibition; AID 504339; O75164; 390,000 tested, 4.4% active; Potency, µM (top dose mostly 114 µM), inactives show top-dose activity change, negative = inhibition, usual class: inhibitors; AlphaScreen JMJD2A-Tudor / H3K4me3 peptide binding; also: potency is read from the fitted curve at half-maximal effect; % is scaled to controls: 0 for no effect and ±100 for the full control effect; nearly all actives have a fitted effect of over 50% in size
JMJD2E inh – inhibitors of human JMJD2E histone demethylase | B2RXH2 | 230,000 tested, 1.6% active | AID 2147 | Potency, µM (doses to about 57.1 µM), for inactives: at the highest dose activity change, negative = inhibition, actives largely listed as inhibitors | JMJD2E catalytic domain, FDH-coupled NADH fluorescence (FDH is formaldehyde dehydrogenase); active = well fitted inhibition curve with a large enough effect, not every such curve was filed as active; inconclusive = small, poorly fitted or top-dose-only effect, or another doubt; inactive = no such curve, though single readings can be large or run the other way;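 also: potency is read from the fitted curve at half-maximal effect; 0% = wells with enzyme and -100% = buffer wells without enzyme; nearly all actives have a fitted effect of over 50% in size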
Target sequence (B2RXH2 1-337 limits assumed): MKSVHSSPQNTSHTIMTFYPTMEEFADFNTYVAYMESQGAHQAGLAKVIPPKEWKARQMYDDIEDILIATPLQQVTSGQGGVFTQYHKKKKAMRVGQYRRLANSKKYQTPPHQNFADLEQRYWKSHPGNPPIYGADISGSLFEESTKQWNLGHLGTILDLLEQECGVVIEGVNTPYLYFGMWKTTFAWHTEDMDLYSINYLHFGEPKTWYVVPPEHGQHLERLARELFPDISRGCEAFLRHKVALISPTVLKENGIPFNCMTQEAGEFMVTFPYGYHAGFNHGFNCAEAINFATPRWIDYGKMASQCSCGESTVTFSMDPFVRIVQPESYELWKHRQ
BAZ2B inh – blocks human BAZ2B; AID 504333; AlphaScreen BAZ2B-H3K14Ac peptide displacement; Potency, µM (top dose mostly 114 µM), for the others: at the top dose activity change, negative = inhibition, most hits filed as inhibitors; 360,000 tested, 4.4% active; also: potency is read from the fitted curve at half-maximal effect; % is scaled to controls: 0 for no effect and ±100 for the full control effect; nearly all actives have a fitted effect of over 60% in size
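Multi-concentration screen (max 110 uM) measuring displacement of acetylated histone H3 peptide from BAZ2B by AlphaScreen, using 50 nM protein, 50 nM peptide and 10 ug/mL streptavidin donor plus Ni-chelate acceptor beads.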
HP1b chromo inh – inhibitors of HP1-beta chromodomain binding to methylated histone tails; P83916; AlphaScreen HP1-beta / biotin-H3K9me3 peptide binding; Potency, µM (highest dose often 114 µM), inactives show at the top dose activity change, negative = inhibition, most hits filed as inhibitors; 390,000 tested, 0.56% active; also: potency is read from the fitted curve at half-maximal effect; nearly all actives have a fitted effect of over 70% in size
Target sequence (P83916 whole entry, looked up): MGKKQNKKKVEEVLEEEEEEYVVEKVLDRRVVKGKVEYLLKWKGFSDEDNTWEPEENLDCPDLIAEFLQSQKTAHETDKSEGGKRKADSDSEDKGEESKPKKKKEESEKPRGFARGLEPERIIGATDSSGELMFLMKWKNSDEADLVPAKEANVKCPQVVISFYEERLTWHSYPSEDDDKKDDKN
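Compound inhibition of the preformed complex between 50 nM HP1-beta and 50 nM biotinylated H3K9me3 peptide was read by AlphaScreen. Buffer was PBS pH 7.4 with 0.01% Tween-20. Incubations ran 30 min at room temperature, with 10 ug/mL donor/acceptor beads.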
PI5P4Ka inh – inhibitors of human PI5P4K alpha. AID 652105. PI5P4Kalpha enzyme, ADP-Glo luminescence, 60 min; active compounds read low. P48426. max response, %. 330,000 tested, 1.2% active; active = max response of -50% or lower; inconclusive = between -30% and -50%; inactive = -30% or higher; also: value at the top dose of about 77 µM; % is scaled to controls: 0 for no effect and ±100 for the full control effect
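ADP-Glo luminescence end-point after a 60 min room-temperature kinase reaction. PI5P4Kalpha and substrate in HEPES pH 7.4 buffer with EGTA, 0.1% CHAPS and 5% DMSO; ATP at 5 microM final.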
L3MBTL1 inh – inhibitors of human L3MBTL1; AlphaScreen L3MBTL1–H3K9me1 peptide binding; Potency, µM (series often up to 57.1 µM), without a hit: top-dose activity, negative = inhibition, actives largely listed as inhibitors; 230,000 tested, 0.66% active; also: potency is read from the fitted curve at half-maximal effect; % is scaled to controls: 0 for no effect and ±100 for the full control effect; nearly all actives have a fitted effect of over 60% in size
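First, the protein-peptide complex forms for 30 min at room temperature (L3MBTL1 50 nM, biotinylated H3K9me1 peptide 75 nM). Next, compounds are pin-transferred and incubated 30 min. Finally, AlphaScreen beads are added and read after 30 min.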
The depositor's hits bear a star; [ ] = remark or other dose. Unless noted, calls follow the shape of the dose curve; as a rule, active = well fitted inhibition curve with a large enough effect; inconclusive = small, poorly fitted or top-dose-only effect; inactive = no such curve, though single readings can be large or run the other way.

Screening Cc1ccc(-c2n[nH]c(=S)n2/N=C\c2ccco2)cc1 returned JMJD2A Tudor 25µM*, JMJD2E inh -12%, BAZ2B inh -9%, HP1b chromo inh 8%, PI5P4Ka inh 0 and L3MBTL1 inh 1%.
For O=C(CCCN1C(=O)/C(=C\c2ccco2)SC1=S)Nc1ccc2ccccc2c1 the results were JMJD2A Tudor -27%, JMJD2E inh -3%, BAZ2B inh inconclusive, HP1b chromo inh 4%, PI5P4Ka inh -24 and L3MBTL1 inh -13%.
Screening CCC1(O)C(=O)OCc2c1cc1n(c2=O)Cc2cc3c(N)cccc3nc2-1 (stereo unspecified) returned JMJD2A Tudor -6%, HP1b chromo inh 30% and PI5P4Ka inh -10.
`O=C(c1ccccc1Cl)N1CCN(S(=O)(=O)c2cccs2)CC1` gave JMJD2A Tudor -7%, BAZ2B inh -10%, HP1b chromo inh 21% and PI5P4Ka inh 2.
Screening CCOC(=O)C1CCN(C/C=C/c2ccccc2)CC1 returned JMJD2A Tudor 79µM*, BAZ2B inh inconclusive, HP1b chromo inh -37%, PI5P4Ka inh 0 and L3MBTL1 inh -5%.
Screening N#Cc1c(/N=C/c2ccc(Br)s2)sc2c1CCC2 returned JMJD2A Tudor -20%[57.1 µM], JMJD2E inh -3%, BAZ2B inh -31%, HP1b chromo inh -23%, PI5P4Ka inh -25 and L3MBTL1 inh -8%.
`COc1ccc2[nH]c(C(=O)O)c(NS(=O)(=O)c3ccc(OC)c(OC)c3)c2c1` gave JMJD2A Tudor inconclusive, JMJD2E inh inconclusive, BAZ2B inh inconclusive and HP1b chromo inh -2%.
For CC1=CC(=O)C2=C(C)C[C@H](OC(=O)Cc3ccccc3)C3[C@H](OC(=O)[C@H]3C)C12 (stereo partly specified) the results were JMJD2E inh 7%.
Screening Cn1c(=O)oc2cc(S(=O)(=O)N3CCCC(C(=O)NCCc4ccccc4)C3)ccc21 (stereo unspecified) returned JMJD2A Tudor -2%, BAZ2B inh 0% and HP1b chromo inh 40%.
`Cc1cc(-c2cn3ccccc3n2)c(C)n1-c1ccccc1` gave JMJD2A Tudor 56µM*, JMJD2E inh inconclusive, BAZ2B inh inconclusive, HP1b chromo inh inconclusive, PI5P4Ka inh -16 and L3MBTL1 inh -11%.
Screening O=C(O)c1cc(-c2ccc(/C=N/Nc3ccc([N+](=O)[O-])cn3)o2)ccc1Cl returned JMJD2A Tudor 40µM*, JMJD2E inh inconclusive, HP1b chromo inh inconclusive and PI5P4Ka inh -61*.
O=C(c1ccco1)n1nc(-c2ccccc2)nc1NCc1ccco1 was read as JMJD2A Tudor 79µM*, JMJD2E inh 7%, BAZ2B inh 0%, HP1b chromo inh -2%, PI5P4Ka inh -1 and L3MBTL1 inh -4%.
Cc1ccc(Cn2c(C(C)NC(=O)c3ccccc3)nc3ccccc32)cc1 (stereo unspecified) was read as JMJD2A Tudor -15%, BAZ2B inh 17% and HP1b chromo inh 76%.
For CCOc1ccc(/C=C2\SC(=S)NC2=O)cc1OC the results were JMJD2A Tudor -31%, JMJD2E inh -14%, BAZ2B inh inconclusive, HP1b chromo inh -4%, PI5P4Ka inh -78* and L3MBTL1 inh -13%.
Screening Cn1c(-c2ccccc2Br)n[nH]c1=S returned JMJD2A Tudor 4.5µM*, HP1b chromo inh -16% and PI5P4Ka inh -9.
COc1ccc(CN2C(=O)Cc3c2nc(N)c2c(N)nc(N4CCCCC4)c(C#N)c32)cc1 was read as JMJD2E inh 14µM*, BAZ2B inh -34% and L3MBTL1 inh -3%.
`COc1ccc(CNC(=O)Nc2cn(CC(C)C)c(=O)c3ccccc23)cc1` gave JMJD2A Tudor -16%, BAZ2B inh 3%[57.1 µM] and HP1b chromo inh 21%.
CSCC[C@H](NC(=O)N1CCn2c1nc1ccccc12)C(=O)NCc1ccccc1 was read as JMJD2A Tudor inconclusive, BAZ2B inh inconclusive, HP1b chromo inh 31% and PI5P4Ka inh 0.
For COc1ccc(N=C2O/C(=C/c3sc(=S)n(CC4CCCO4)c3O)N=C2C#N)cc1 (stereo unspecified) the results were JMJD2A Tudor inconclusive, JMJD2E inh 2%, BAZ2B inh 8.9µM*, HP1b chromo inh inconclusive, PI5P4Ka inh -3 and L3MBTL1 inh -20%.
`CC1(C)CCN2CCC(C)(C)c3c(O)ccc1c32` gave JMJD2A Tudor 56µM*, BAZ2B inh 45µM*, HP1b chromo inh inconclusive, PI5P4Ka inh -54* and L3MBTL1 inh inconclusive.
CN1C(=S)SC2CS(=O)(=O)CC21 (stereo unspecified) was read as JMJD2A Tudor -5%, JMJD2E inh -1%, BAZ2B inh 2%, HP1b chromo inh 12% and PI5P4Ka inh 0.
For CCC(CC)NC(=O)CN1CCN(S(=O)(=O)c2ccc(Br)s2)CC1 the results were JMJD2A Tudor -7%, BAZ2B inh -4%, HP1b chromo inh 23%, PI5P4Ka inh -3 and L3MBTL1 inh 0%.
For Cc1ccc(CNC(=O)c2ccc3c(=O)[nH]c4c(C(=O)NCC5CCCO5)sc(=S)n4c3c2)cc1 (stereo unspecified) the results were JMJD2A Tudor inconclusive, JMJD2E inh -4%, BAZ2B inh 35µM*, HP1b chromo inh -38% and PI5P4Ka inh 3.
`Cc1ccc(C)c(SCC(=O)Nc2cccc(S(=O)(=O)NC3=NCCCCC3)c2)c1` gave JMJD2A Tudor -28%, JMJD2E inh 2%, BAZ2B inh -6%, HP1b chromo inh 18%, PI5P4Ka inh 13 and L3MBTL1 inh 10%.
COc1ccc(C2CC(=O)c3cc(-c4nc(-c5ccc(C)cc5)cs4)c(=O)[nH]c3C2)cc1 (stereo unspecified) was read as JMJD2A Tudor 1%, BAZ2B inh inconclusive and HP1b chromo inh 44%.
For CCC(=O)Nc1nc(-c2ccc3c(c2)OCCO3)cs1 the results were JMJD2A Tudor -15%, JMJD2E inh -4%, BAZ2B inh -6%, HP1b chromo inh 53%, PI5P4Ka inh -9 and L3MBTL1 inh 3%.
Screening Cc1ccc(N=Nc2c(N)nn(-c3ccccc3)c2N)cc1 returned JMJD2A Tudor 35µM*, JMJD2E inh -6%, BAZ2B inh 50µM*, HP1b chromo inh inconclusive, PI5P4Ka inh 9 and L3MBTL1 inh -15%.
COc1ccc(C(=O)c2coc3c2C(=O)C(=O)c2ccccc2-3)cc1 was read as JMJD2A Tudor inconclusive, JMJD2E inh inconclusive, BAZ2B inh 25µM*, HP1b chromo inh inconclusive, PI5P4Ka inh -15 and L3MBTL1 inh -19%.
Screening O=C(Nc1cc(Cl)ccc1Cl)c1cc([N+](=O)[O-])cc(Br)c1O returned JMJD2A Tudor 56µM* and HP1b chromo inh -23%.
